The panel holds about 83,000 compounds, 20% with a hit somewhere; the sample as a whole holds those more often.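 The endpoint reported here, percent growth, reads 100 for growth as untreated, 0 for no net growth and -100 for all cells dead.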 The source made the active and inactive calls. The calls were made as follows: active = growth percent below 10; inactive = the rest.
Legend:
Assay in all cases: NCI-60 one-dose screen, 48 h (100 = growth as untreated, 0 = no growth, -100 = all killed)
Details in all cases: 10 µM unless noted
SR leukemia = system: SR leukemia
RPMI-8226 leukemia = system: RPMI-8226 leukemia
OVCAR-8 ovarian = system: OVCAR-8 ovarian
OVCAR-5 ovarian = system: OVCAR-5 ovarian
OVCAR-4 ovarian = system: OVCAR-4 ovarian
SK-OV-3 ovarian = system: SK-OV-3 ovarian
IGROV1 ovarian = system: IGROV1 ovarian
OVCAR-3 ovarian = system: OVCAR-3 ovarian
HS 578T breast = system: HS 578T breast
NCI/ADR-RES ovarian = system: NCI/ADR-RES ovarian
T-47D breast = system: T-47D breast
BT-549 breast = system: BT-549 breast
MDA-MB-435 melanoma = system: MDA-MB-435 melanoma
SW-620 colon = system: SW-620 colon
MCF7 breast = system: MCF7 breast
HCT-116 colon = system: HCT-116 colon
HCC-2998 colon = system: HCC-2998 colon
KM12 colon = system: KM12 colon

Measured: growth

Cc1ccc(S(=O)(=O)OC[C@]23CCC(C)(C)C[C@H]2C2=CC[C@@H]4[C@@]5(C)CCCNC(C)(C)[C@@H]5CC[C@@]4(C)[C@]2(C)CC3)cc1
inactive: RPMI-8226 leukemia 26.8% | OVCAR-5 ovarian 84.7% | OVCAR-4 ovarian 23.3% | SK-OV-3 ovarian 103% | IGROV1 ovarian 16.9% | OVCAR-3 ovarian 76.5% | HS 578T breast 85.3% | NCI/ADR-RES ovarian 52.3% | BT-549 breast 88.2% | MDA-MB-435 melanoma 31% | MCF7 breast 23.8%
active: SR leukemia -27.3% | OVCAR-8 ovarian -13.7% | T-47D breast 1.19% | SW-620 colon -71.3% | HCT-116 colon -83% | HCC-2998 colon -12.3% | KM12 colon -1.94%

COC1C(O)CC(OC2CC(OC3CC(O[C@@H]4C(=O)c5c(cc6cc(OC7CC(OC8CC(O)C(O)C(C)O8)C(O)C(C)O7)c(C)c(O)c6c5O)CC4[C@H](OC)C(=O)C(C)=O)OC(C)C3O)OC(C)C2O)OC1C (stereo partly specified)
active: SR leukemia -5.46% | RPMI-8226 leukemia 1.67% | OVCAR-8 ovarian 4.01% | OVCAR-3 ovarian 6.3% | T-47D breast -4.93% | BT-549 breast -18.8% | MDA-MB-435 melanoma -74.8% | SW-620 colon 8.3% | MCF7 breast 3.16% | HCT-116 colon 4.47% | HCC-2998 colon -14.3%
inactive: OVCAR-5 ovarian 13.9% | OVCAR-4 ovarian 10.7% | SK-OV-3 ovarian 17.4% | IGROV1 ovarian 13.6% | HS 578T breast 10.8% | NCI/ADR-RES ovarian 18.8% | KM12 colon 13%

C=C(C)[C@@H]1CC[C@]2(CO)CC[C@]3(C)[C@H](CC[C@@H]4[C@@](C)(CCCN)[C@H](C(=C)C)CC[C@]43C)[C@@H]12
active: SR leukemia -14% | RPMI-8226 leukemia -43.2% | OVCAR-8 ovarian -40.4% | OVCAR-5 ovarian -78.5% | OVCAR-4 ovarian -67.8% | SK-OV-3 ovarian -82.4% | IGROV1 ovarian -96.2% | OVCAR-3 ovarian -61.7% | HS 578T breast -52.3% | NCI/ADR-RES ovarian -80.4% | T-47D breast -40.5% | BT-549 breast -92.8% | MDA-MB-435 melanoma -97% | SW-620 colon -89.5% | MCF7 breast -89.3% | HCT-116 colon -88.3% | HCC-2998 colon -80.1% | KM12 colon -79.6%

Nc1ccc(-c2ccncc2)cc1NC(=O)N1CCCC1
inactive: SR leukemia 91.8% | RPMI-8226 leukemia 82.2% | OVCAR-8 ovarian 85.3% | OVCAR-5 ovarian 109% | OVCAR-4 ovarian 101% | SK-OV-3 ovarian 92.2% | IGROV1 ovarian 99.4% | OVCAR-3 ovarian 99.3% | HS 578T breast 93.7% | NCI/ADR-RES ovarian 81.8% | T-47D breast 81.9% | BT-549 breast 104% | MDA-MB-435 melanoma 96.3% | SW-620 colon 98.2% | MCF7 breast 87% | HCT-116 colon 86.8% | HCC-2998 colon 94.4% | KM12 colon 94.6%

CN1CCN(Cc2ccc(NC(=O)c3cncc(C#Cc4cnc(N)cc4C#N)c3)cc2C(F)(F)F)CC1
active: SR leukemia 1.8% | SK-OV-3 ovarian -14.6% | IGROV1 ovarian 1.46% | HS 578T breast -8.07% | MDA-MB-435 melanoma 2.03% | SW-620 colon -2.02% | HCT-116 colon 1.47% | KM12 colon 5.45%
inactive: RPMI-8226 leukemia 12.7% | OVCAR-8 ovarian 22.6% | OVCAR-5 ovarian 15.8% | OVCAR-4 ovarian 23.2% | OVCAR-3 ovarian 28.4% | NCI/ADR-RES ovarian 66.3% | T-47D breast 24.7% | BT-549 breast 37.5% | MCF7 breast 18.7% | HCC-2998 colon 22.5%

Cc1ccc2cnc(N)c(C#Cc3cc(C(=O)Nc4ccc(CN5CCN(C)CC5)c(C(F)(F)F)c4)cnc3C)c2c1
active: SR leukemia -36.1% | RPMI-8226 leukemia -40.6% | OVCAR-5 ovarian -59.1% | HS 578T breast -12.4% | MDA-MB-435 melanoma -69.3% | SW-620 colon -77.3% | MCF7 breast -50.8% | HCT-116 colon -83.9% | KM12 colon 0.561%
inactive: OVCAR-8 ovarian 48.4% | OVCAR-4 ovarian 37.6% | SK-OV-3 ovarian 50.5% | IGROV1 ovarian 11% | OVCAR-3 ovarian 32.4% | NCI/ADR-RES ovarian 22.8% | T-47D breast 66.8% | BT-549 breast 16.5% | HCC-2998 colon 54%

CCN1C2CCC1/C(=C\c1ccccc1)C(=O)/C2=C/c1ccccc1
inactive: SR leukemia 27.3% | RPMI-8226 leukemia 38.2% | OVCAR-8 ovarian 22.5% | OVCAR-5 ovarian 88.3% | OVCAR-4 ovarian 46.1% | SK-OV-3 ovarian 78.5% | IGROV1 ovarian 49.9% | OVCAR-3 ovarian 13% | HS 578T breast 71.4% | NCI/ADR-RES ovarian 15.1% | T-47D breast 56.9% | BT-549 breast 48.6% | MDA-MB-435 melanoma 30.7% | SW-620 colon 42.4% | MCF7 breast 25.2% | HCT-116 colon 15.6% | HCC-2998 colon 80.1% | KM12 colon 20.6%

Nc1nc(N)c2c(n1)NC(c1cccc(Nc3ccnc4cc(C(F)(F)F)ccc34)c1)CC(c1ccc3c(c1)OCO3)=N2 (stereo unspecified)
inactive: RPMI-8226 leukemia 17% | OVCAR-8 ovarian 73.4% | OVCAR-5 ovarian 123% | OVCAR-4 ovarian 85.9% | SK-OV-3 ovarian 76.8% | IGROV1 ovarian 73% | OVCAR-3 ovarian 65.7% | HS 578T breast 66.9% | NCI/ADR-RES ovarian 84.1% | T-47D breast 90.6% | BT-549 breast 112% | SW-620 colon 54.6% | MCF7 breast 33.3% | HCT-116 colon 39.9% | HCC-2998 colon 75.7% | KM12 colon 38.6%
active: SR leukemia 1.91% | MDA-MB-435 melanoma 9.59%

O=S(=O)(N=C1C(Cl)=C(Cl)C(=NS(=O)(=O)c2ccccc2)C(Cl)=C1Cl)c1ccccc1
inactive: SR leukemia 46.4% | RPMI-8226 leukemia 79.4% | OVCAR-8 ovarian 69% | OVCAR-5 ovarian 73.8% | OVCAR-4 ovarian 91.9% | SK-OV-3 ovarian 102% | IGROV1 ovarian 57.7% | OVCAR-3 ovarian 130% | HS 578T breast 93.2% | NCI/ADR-RES ovarian 65.3% | T-47D breast 88.9% | BT-549 breast 86.6% | MDA-MB-435 melanoma 101% | SW-620 colon 39.7% | MCF7 breast 53.8% | HCT-116 colon 25.4% | HCC-2998 colon 122% | KM12 colon 96.2%

CC1(/C=C/c2ccc(-c3ccccc3)cc2)CCn2cnc3ncnc(c32)N1O (stereo unspecified)
inactive: SR leukemia 18.3% | RPMI-8226 leukemia 21.3% | OVCAR-8 ovarian 25.7% | OVCAR-5 ovarian 47.9% | OVCAR-4 ovarian 36.6% | SK-OV-3 ovarian 19.8% | IGROV1 ovarian 15.3% | OVCAR-3 ovarian 37.2% | HS 578T breast 55.5% | T-47D breast 37.8% | BT-549 breast 17% | MDA-MB-435 melanoma 28.4% | SW-620 colon 28.2% | HCT-116 colon 20.2% | HCC-2998 colon 32.3% | KM12 colon 26%
active: NCI/ADR-RES ovarian 3.15% | MCF7 breast 8.15%

COC(=O)c1ccc2c(c1)c1c(C)c3cnccc3c(C)c1n2C
active: RPMI-8226 leukemia -15.4% | OVCAR-8 ovarian 0.0639% | OVCAR-5 ovarian -33.3% | OVCAR-4 ovarian -14.8% | SK-OV-3 ovarian -15.3% | IGROV1 ovarian -33.1% | OVCAR-3 ovarian -26% | HS 578T breast -15% | NCI/ADR-RES ovarian -25% | T-47D breast -21.6% | BT-549 breast -4.33% | MDA-MB-435 melanoma 6.89% | SW-620 colon -6.12% | MCF7 breast -37.1% | HCT-116 colon -59.8% | HCC-2998 colon 1.42% | KM12 colon 1.9%
inactive: SR leukemia 18.2%

CNC(=O)NCC1OC(n2cnc3c(NC(=O)Nc4ccccc4)ncnc32)C2OC(=O)CC12 (stereo unspecified)
inactive: SR leukemia 90.3% | RPMI-8226 leukemia 105% | OVCAR-8 ovarian 96.4% | OVCAR-5 ovarian 96.8% | OVCAR-4 ovarian 106% | SK-OV-3 ovarian 102% | IGROV1 ovarian 92.3% | OVCAR-3 ovarian 91.7% | HS 578T breast 105% | NCI/ADR-RES ovarian 96.8% | T-47D breast 91.6% | BT-549 breast 100% | MDA-MB-435 melanoma 101% | SW-620 colon 106% | MCF7 breast 97.9% | HCT-116 colon 98.7% | HCC-2998 colon 93.1% | KM12 colon 106%
